# Laboratory results published in PubChem BioAssay (Tox21).
# Active and inactive are the calls of the source. Calls come from the whole dose curve.
# Biological target: Muscarinic acetylcholine receptor M1 (Homo sapiens) (UniProt P11229)
# Assay: Cholinergic receptor muscarinic 1 (CHRM1) small molecule agonists, cell-based qHTS assay (AID 1963589); note: nearly all actives have a fitted effect of over 35% in size
# Settings: CHRM1-CHO cells, agonist mode, calcium flux fluorescence; series mostly up to 76.8 µM; activation: at the top concentration
# From the text: National Center for Advancing Translational Sciences [NCATS]
# Division of Preclinical Innovation [DPI]
# U.S. Environmental Protection Agency [EPA]
# National Institutes of Environmental Health Sciences [NIEHS]
# National Toxicology Program [NTP]
# U.S. Food and Drug Administration [FDA]
# The CHRM1 is a muscarinic receptor. This receptor plays a crucial role in learning and memory processes and has long been identified as a promising therapeutic target for the improvement of cognitive decline in Alzheimer's disease (AD). The CHRM1-CHO cell line stably expressing human muscarinic acetylcholine receptor M1 (CHRM1) can be used for screening agonists and antagonists of interactions between CHRM1 and its ligands. The CHRM1-CHO Calcium Flux Assay is a homogeneous fluorescence-based assay for detecting the intracellular calcium level using FDSS kinetic plate reader system.
# CHRM1-CHO cells were dispensed at 1000 cells/3uL/well in 1536-well black-clear bottom plates using a Multidrop Dispenser. After the assay plates were incubated at a 37 C/5% CO2 incubator for 18 h, 3 uL of Dye Loading Buffer was transferred to the assay plate by a Flying Reagent Dispenser. The assay plates were incubated at 37 C for 1h. For agonist mode, 23 nL of compounds dissolved in DMSO, positive controls or DMSO only was transferred to the assay plate by a pin tool. […] Each test compound was measured at 15 concentrations in three independent runs.
# % is set by controls: 0 for no effect and ±100 for the full control effect.
# Chain of Muscarinic acetylcholine receptor M1 (Homo sapiens) (P11229 whole entry, looked up): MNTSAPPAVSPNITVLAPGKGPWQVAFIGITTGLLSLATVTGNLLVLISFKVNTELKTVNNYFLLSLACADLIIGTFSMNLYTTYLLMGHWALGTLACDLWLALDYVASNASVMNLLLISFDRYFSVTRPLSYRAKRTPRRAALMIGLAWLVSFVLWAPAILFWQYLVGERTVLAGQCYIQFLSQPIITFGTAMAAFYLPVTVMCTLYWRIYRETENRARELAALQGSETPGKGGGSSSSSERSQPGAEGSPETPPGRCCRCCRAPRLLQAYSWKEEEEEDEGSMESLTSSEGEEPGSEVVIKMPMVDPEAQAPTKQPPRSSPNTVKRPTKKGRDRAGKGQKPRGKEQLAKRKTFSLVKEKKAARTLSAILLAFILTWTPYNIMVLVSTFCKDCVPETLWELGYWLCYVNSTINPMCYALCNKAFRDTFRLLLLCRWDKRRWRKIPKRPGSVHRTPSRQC
row,Structure (SMILES),activation
1,O=C(O)C(Br)(Br)Br,0.702% (inactive)
2,Clc1cc(C(Cl)(Cl)Cl)cnc1Cl,-1.39% (inactive)
3,Oc1ccc(C(=C(Cl)Cl)c2ccc(O)cc2)cc1,-0.293% (inactive)
4,O=C(O)c1cccc(Cl)c1,-0.147% (inactive)
5,CCCCCCCCCCCCCCC(Br)C(=O)O (stereo not given),-0.669% (inactive)
6,O=Cc1ccc2c(c1)OCO2,0.0404% (inactive)
7,NC(=O)C(Cl)Cl,8.83% (inactive)
8,CNC(=O)Oc1cc(C)cc(C(C)C)c1,0.954% (inactive)
9,CCCN(CCC)c1c([N+](=O)[O-])cc(S(C)(=O)=O)cc1[N+](=O)[O-],14.8% (inactive)
10,CC(C)(C)C(=O)C(Oc1ccc(Cl)cc1)n1cncn1 (stereo not given),-0.099% (inactive)
11,Oc1ccc(C2(c3ccc(O)cc3)c3ccccc3-c3ccccc32)cc1,2.61% (inactive)
12,CCOC(=O)C(Cl)C(C)=O (stereo not given),0.449% (inactive)
13,COP(=O)(OC)SCn1c(=O)oc2cc(Cl)cnc21,-0.222% (inactive)
14,Nc1ccc2c(c1)Cc1ccccc1-2,-0.744% (inactive)
15,O=C(O)COc1ccc(Cl)cc1,0.263% (inactive)
16,CC(C)[C@@H](Nc1ccc(C(F)(F)F)cc1Cl)C(=O)OC(C#N)c1cccc(Oc2ccccc2)c1 (stereo not given in full),-1.08% (inactive)
17,CCc1ccccc1N,-0.14% (inactive)
18,COc1cc(OC)nc(NC(=O)NS(=O)(=O)c2ncccc2OCC(F)(F)F)n1,0.103% (inactive)
19,CC(C)(C)NCC(O)c1cc(Cl)c(N)c(C(F)(F)F)c1 (stereo not given),-0.905% [at 35.3 µM] (inactive)
20,C[N+](C)=CCl,-0.927% (inactive)

row,Structure (SMILES),activation
1,CCCOc1nn(C(=O)NS(=O)(=O)c2ccccc2C(=O)OC)c(=O)n1C,0.286% (inactive)
2,COc1ncc(F)c2nc(S(=O)(=O)Nc3c(F)cccc3F)nn12,1.22% [at 35.3 µM] (inactive)
3,COP(=S)(NC(C)C)Oc1ccc(C)cc1[N+](=O)[O-] (stereo not given),-0.75% (inactive)
4,COC(=O)c1ccccc1S(=O)(=O)NC(=O)Nc1nc(C)nc(OC)n1,0.61% (inactive)
5,CC[C@H]1C[C@H]2[C@@H]3CCC4=CC(=O)CC[C@@H]4[C@H]3CC[C@]2(C)[C@H]1O,1.8% [at 35.3 µM] (inactive)
6,CCCCOC(=O)[C@@H](C)Oc1ccc(Oc2ccc(C#N)cc2F)cc1,-0.487% (inactive)
7,O=C(CBr)Nc1ccc(Cl)cc1C(=O)c1ccccc1F,-0.612% [at 35.3 µM] (inactive)
8,CC(=O)[O-].CC(=O)[O-].O.O.[Zn+2],0.418% (inactive)
9,CC(=O)OC1(c2ccccc2)CCN(CCc2ccccc2)CC1,4.56% (inactive)
10,CCC(C)(C)C(=O)OC1=C(c2ccc(Cl)cc2Cl)C(=O)OC12CCCCC2,-0.961% (inactive)
11,CCOP(=O)(OCC)Oc1nc(Cl)c(Cl)cc1Cl,0.0959% (inactive)
12,COC(=O)c1cc(Oc2ccc(Cl)cc2Cl)ccc1[N+](=O)[O-],1.87% (inactive)
13,CC(C)C(Nc1ccc(C(F)(F)F)cc1Cl)C(=O)OC(C#N)c1cccc(Oc2ccccc2)c1 (stereo not given),0.974% (inactive)
14,O=C(NC(=O)c1c(F)cccc1F)Nc1ccc(Oc2ccc(C(F)(F)F)cc2Cl)cc1F,-0.346% (inactive)
15,CNCC(=O)c1ccc(O)c(O)c1,-0.366% [at 35.3 µM] (inactive)
16,CC(=O)c1cc2c(cc1C)C(C)(C)C(C)CC2(C)C (stereo not given),-0.0886% (inactive)
17,CC(C)(C)c1ccc(OP(=O)(Oc2ccccc2)Oc2ccccc2)cc1,-0.469% (inactive)
18,CCN(CC)c1nc(C)cc(OP(=S)(OC)OC)n1,4.02% (inactive)
19,c1ccc(OCC2CO2)cc1 (stereo not given),-0.335% (inactive)
20,CCC[CH2][Sn]([CH2]CCC)([CH2]CCC)[O][Sn]([CH2]CCC)([CH2]CCC)[CH2]CCC,7.77% [at 6.97 µM] (inactive)
